The panel holds about 83,000 compounds, 20% with a hit somewhere; the sample as a whole holds those more often.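 In brief: 96-well plates, 48 h treatment, single concentration, percent growth endpoint.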 The source made the active and inactive calls. How the source made its calls: active means growth percent below 10; inactive means the rest.

The assay has as its system SNB-19 CNS. Description: NCI-60 one-dose screen, 48 h (100 = growth as untreated, 0 = no growth, -100 = all killed). To be noted: 10 µM unless noted.
Consider `O=C1NC(=O)c2c1c1c3cc(Br)ccc3[nH]c1c1oc3ccc(F)cc3c21`, for which the growth was -16.9% (active). For the compound `C#CCOc1ccc(/C=N/Nc2nc(-c3ccc(F)cc3)cs2)cc1OC`, the growth was 77.5% (inactive).

Take `O=C1NC(=O)/C(=C/c2ccccc2OCc2cc3ccccc3nc2Cl)S1`: the growth was 39.2% (inactive).

On to `Cc1ccc(NCC(=O)Cn2cc(COc3ccc(C=Nc4cnc5ccccc5c4)cc3)nn2)cc1`, for which the growth is 97.9% (inactive). With `C/C(=N\N=C1/C(=O)Nc2ccccc21)c1ccc2c(c1)Nc1ccccc1S2`, the growth was 64.5% (inactive). Regarding `C/C(=N\N=C1/C(=O)Nc2ccc(Cl)cc21)c1ccc2c(c1)Nc1ccccc1S2`, the growth was 18.7% (inactive). As to `Cc1cc2c(cc1Cl)C(=O)/C(=C/c1ccccc1)O2`, the growth was 34.6% (inactive).

With `COc1ccc(C(=O)/C=C/c2ccc(OCc3ccc(F)cc3)c(OC)c2)cc1OC`, the growth is 15.4% (inactive).

Turning to `COc1cc(OC)c2c3nc4cc(C)c(C)cc4nc3n(CCN(C)C)c2c1`, the growth is 70.5% (inactive).

Turning to `N=C1N=C(SCc2nc3ccccc3[nH]2)NC(=O)/C1=C/c1ccc(Cl)cc1`, the growth is 105% (inactive). Take `COc1ccc(C2CC(c3ccc(S(=O)(=O)NCCNc4nc(Nc5ccc(F)cc5)nc(N(C)C)n4)cc3)=Nc3c(N)nc(N)nc3N2)cc1` (stereo not drawn): the growth was 76.3% (inactive).

Regarding `CC1(C)CC[C@]2(C(=O)O)CC[C@]3(C)C(=CCC4[C@@]5(C)C[C@@H](O)[C@@H]6OC(c7cccc(Br)c7)OC[C@@]6(C)C5CC[C@]43C)C2C1` (stereo partly drawn), the growth was 47.1% (inactive). Turning to `COc1ccc(C(=O)/C=C/c2ccc(OCc3ccccc3)c(OC)c2)cc1OC`, the growth is 14.4% (inactive). With `O=C(N=Nc1c(O)[nH]c2ccc([N+](=O)[O-])cc12)c1ccc2nc(-c3ccccc3)[nH]c2c1`, the growth was 43.6% (inactive).

With `C/C(=N\N=C\c1cc([N+](=O)[O-])ccc1Cl)c1ccc2c(c1)Nc1ccccc1S2`, the growth was 51.6% (inactive).

Regarding `C=C1CCC2C3(C)COC(c4ccc(F)cc4)OC3CCC2(C)C1C/C=C1/C(=O)OCC1O` (stereo not drawn), the growth is -55.8% (active). For the compound `N/C(=N\c1nc2ccccc2s1)NC(=O)Nc1ccccc1Br`, the growth was 2.22% (active). `O=C(Cn1c2c(sc1=O)[C@H]1[C@@H](O)[C@@H](O)[C@H](O)[C@@H]1CS2)N1CCOCC1`: the growth was 103% (inactive). To `COC(=O)/C=C/c1cccc2c1C(=O)NC(C)(c1cc3ccccc3oc1=O)N2` (stereo not drawn) belongs 81.5% (inactive); to `Brc1ccc(-c2n(Cc3ccc4ccccc4c3)c(-c3ccccc3)c(-c3ccccc3)[n+]2Cc2ccc3ccccc3c2)cc1`, -93.4% (active).

As to `COc1ccc(NC(=O)Cn2c3c(sc2=O)[C@H]2[C@@H](O)[C@@H](O)[C@H](O)[C@@H]2CS3)cc1`, the growth is 106% (inactive). For the compound `Cc1cc2nc3c4ccccc4n(CCCN(C)C)c3nc2cc1C`, the growth is -8.61% (active). On to `O=S(=O)(Nc1cccc(-n2cnc3cc(-c4ccc(O)cc4)ccc32)c1)C1CC1`, for which the growth is 37.7% (inactive). Take `CN(C)c1nc(NCCNS(=O)(=O)c2ccc(C3=Nc4c(N)nc(N)nc4NC(c4ccc(C(F)(F)F)cc4)C3)cc2)nc(Nc2ccc(F)cc2)n1` (stereo not drawn): the growth was 22.9% (inactive). Then `O=C(NN1C(=O)/C(=C/C=C/c2ccc([N+](=O)[O-])o2)SC1=S)c1ccc(Cl)cc1`, with -100% (active); and `COCOc1ccc2c(=O)c(C)c(C(=O)N[C@@H](Cc3ccccc3)C(O)C(=O)NCCc3ccc(OC)cc3)oc2c1` (stereo partly drawn), with 96% (inactive); and `C#CCOc1cc(N(CC)CC)ccc1C(C(=O)NC(C)(C)C)N(C(=O)C1CCc2cc(F)ccc2O1)c1ccc(Br)cc1` (stereo not drawn), with 91.5% (inactive). `Cc1cc2nc3c4ccccc4n(CC4=NCCN4)c3nc2cc1C`: the growth was 15.8% (inactive). To `Cn1cc(-c2nc(N)nnc2-c2c[nH]c3ccc(F)cc23)c2cccnc21` belongs 39% (inactive); to `Cc1nc(Nc2ccccn2)sc1C(=O)CC(SCC(=O)Nc1ccc(Cl)cc1)c1ccccc1F` (stereo not drawn), 11% (inactive). For `Cc1cccc(-c2nc(Nc3ccc(C)c(S(N)(=O)=O)c3)c3ccccc3n2)c1`, the growth was 32.5% (inactive).

With `CN(C)CCn1c2ccccc2c2nc3cc(C(F)(F)F)ccc3nc21`, the growth was 36.4% (inactive). Then `S=C(Nc1ccccc1)Nc1ccc(OCc2nc3ccccc3[nH]2)cc1`, with 39.8% (inactive).

For the origin of these results see PubChem BioAssay (NCI).
